Laboratory results as given in PubChem BioAssay AID1159580 (chemical genetic matrix, 2015).
In all, about 5,500 compounds went through this assay and about 2,000 (36%) were called active. Inconclusive results (about 18%) are left out. No stated cut-off is given here; in the data, active means normalized growth mostly below about 0.91 (no sharp cut-off); inconclusive means no clear call, values can overlap the other calls; inactive means mostly above about 0.92. This is one part of the list.

Assay: chemical genetic growth profiling, strain panel (AID 1159580);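 further: tested at 20 µM; growth read once vehicle control cultures reached saturation at 30 °C; 1 = growth at the plate median or of vehicle wells; lower values mean less growth of the strain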
Conditions: S. cerevisiae deletion strains, growth OD

Measured: normalized growth

CO[C@H]1[C@@H](O)[C@@H](C)O[C@H](O[C@H]2CCC3(C)C4CCC5(C)[C@@H](C6=CC(=O)OC6)CC[C@]5(O)[C@@H]4CC[C@]3(O)C2)[C@@H]1O (stereo not given in full)
inactive: locus YAL021C, strain ccr4, hits give low values 0.993 | locus YAL026C, strain drs2, hits give low values 1.04 | locus YAL030W, strain snc1, hits give low values 1.03 | locus YBL061C, strain skt5, hits give low values 1.05 | locus YBR009C, strain hhf1, hits give low values 1.02 | locus YBR023C, strain chs3, hits give low values 1.03 | locus YBR171W, strain sec66, hits give low values 1.03 | locus YBR231C, strain swc5, hits give low values 1.02 | locus YBR279W, strain paf1, hits give low values 1.02 | locus YCL011C, strain gbp2, hits give low values 1.03 | locus YCL016C, strain dcc1, hits give low values 1.02 | locus YCL061C, strain MRC1, hits give low values 1.02 | locus YCL069W, strain vba3, hits give low values 1.02 | locus YCR088W, strain abp1, hits give low values 1.02 | locus YDL005C, strain med2, hits give low values 1.03 | locus YDL040C, strain nat1, hits give low values 1 | locus YDR001C, strain nth1, hits give low values 1.02 | locus YDR069C, strain doa4, hits give low values 1.03 | locus YDR137W, strain rgp1, hits give low values 1.04 | locus YDR159W, strain sac3, hits give low values 1.04 | locus YDR195W, strain ref2 1.01 | locus YDR297W, strain sur2, hits give low values 1.04 | locus YDR334W, strain swr1, hits give low values 1.02 | locus YDR335W, strain msn5, hits give low values 1.02 | locus YDR392W, strain spt3, hits give low values 1.02 | locus YEL003W, strain gim4, hits give low values 1.02 | locus YEL037C, strain rad23, hits give low values 1.02 | locus YEL061C, strain CIN8 (second series), hits give low values 1.02 | locus YER015W, strain faa2, hits give low values 1.02 | locus YER016W, strain bim1, hits give low values 1.02 | locus YER111C, strain swi4, hits give low values 1.03 | locus YER155C, strain BEM2 (second series), hits give low values 1.04 | locus YFR010W, strain ubp6, hits give low values 1.04 | locus YGL167C, strain pmr1, hits give low values 1.03 | locus YGL173C, strain kem1, hits give low values 1.04 | locus YGL227W, strain vid30, hits give low values 1.01 | locus YGL240W, strain doc1, hits give low values 1.04 | locus YGL253W, strain hxk2, hits give low values 1.03 | locus YHR013C, strain ard1, hits give low values 1.04 | locus YHR027C, strain rpn1, hits give low values 1.05 | locus YHR030C, strain SLT2, hits give low values 1.05 | locus YHR079C, strain IRE1, hits give low values 1.08 | locus YHR142W, strain chs7, hits give low values 1.03 | locus YJL092W, strain hpr5, hits give low values 1.02 | locus YJL095W, strain BCK1 (second series), hits give low values 1.02 | locus YJL095W, strain BCK1, hits give low values 1.04 | locus YJL115W, strain asf1, hits give low values 1.04 | locus YJL129C, strain trk1, hits give low values 1.03 | locus YJL154C, strain vps35, hits give low values 1.02 | locus YJL164C, strain tpk1, hits give low values 1.01 | locus YJL166W, strain qcr8, hits give low values 1.03 | locus YJL187C, strain SWE1, hits give low values 1.03 | locus YJR066W, strain TOR1, hits give low values 1.01 | locus YKL160W, strain elf1, hits give low values 1.01 | locus YKR026C, strain gcn3, hits give low values 1.02 | locus YKR091W, strain srl3, hits give low values 1.02 | locus YLL001W, strain dnm1, hits give low values 1.03 | locus YLL026W, hits give low values 1.03 | locus YLL041C, strain sdh2, hits give low values 1.02 | locus YLR027C, strain aat2, hits give low values 1 | locus YLR113W, strain HOG1, hits give low values 0.976 | locus YLR221C, strain rsa3, hits give low values 1.03 | locus YLR258W, strain gsy2, hits give low values 1 | locus YLR262C, strain YPT6 (second series), hits give low values 1.03 | locus YLR320W, strain mms22, hits give low values 1.03 | locus YLR342W, strain FKS1, hits give low values 1.03 | locus YLR357W, strain rsc2, hits give low values 1.06 | locus YLR370C, strain arc18, hits give low values 1.01 | locus YLR384C, strain iki3, hits give low values 1.04 | locus YML120C, strain ndi1, hits give low values 1.01 | locus YMR058W, strain fet3, hits give low values 1.03 | locus YMR125W, strain sto1, hits give low values 1.03 | locus YMR129W, hits give low values 1.02 | locus YMR205C, strain PFK2, hits give low values 1.06 | locus YMR231W, strain pep5, hits give low values 1 | locus YNL071W, strain lat1, hits give low values 1.02 | locus YNL183C, strain NPR1, hits give low values 1 | locus YNL209W, strain ssb2, hits give low values 1.02 | locus YNL248C, strain rpa49, hits give low values 1.03 | locus YNL322C, strain KRE1 (second series), hits give low values 1.02 | locus YNR049C, strain mso1, hits give low values 1.04 | locus YOR001W, strain rrp6, hits give low values 1.03 | locus YOR070C, strain gyp1, hits give low values 1.02 | locus YOR080W, strain dia2, hits give low values 1.04 | locus YOR083W, strain WHI5, hits give low values 1.02 | locus YOR106W, strain vam3, hits give low values 1.03 | locus YOR231W, strain MKK1, hits give low values 1.04 | locus YOR265W, strain rbl2, hits give low values 1.04 | locus YOR270C, strain vph1, hits give low values 1.08 | locus YOR290C, strain snf2, hits give low values 1.01 | locus YPL051W, strain arl3, hits give low values 1.01 | locus YPL078C, strain atp4, hits give low values 1.02 | locus YPL106C, strain sse1, hits give low values 1.02 | locus YPL240C, strain hsp82, hits give low values 1.01 | locus YPL256C, strain CLN2, hits give low values 1.08
